Compound activity from PubChem.
Only some compounds are listed: those with a hit (about 4.6% of all), similar ones and a draw of the others.
TRHR PAM – TRH receptor (human) allosteric enhancement. P34981. 360,000 tested, 0.66% active. AID 493056. TRHR cells, fluo-8 calcium fluorescence, EC20 TRH enhancement. enhancement, % at 2 µM; in the data active means enhancement above about 30%
Target sequence (P34981 whole entry, looked up): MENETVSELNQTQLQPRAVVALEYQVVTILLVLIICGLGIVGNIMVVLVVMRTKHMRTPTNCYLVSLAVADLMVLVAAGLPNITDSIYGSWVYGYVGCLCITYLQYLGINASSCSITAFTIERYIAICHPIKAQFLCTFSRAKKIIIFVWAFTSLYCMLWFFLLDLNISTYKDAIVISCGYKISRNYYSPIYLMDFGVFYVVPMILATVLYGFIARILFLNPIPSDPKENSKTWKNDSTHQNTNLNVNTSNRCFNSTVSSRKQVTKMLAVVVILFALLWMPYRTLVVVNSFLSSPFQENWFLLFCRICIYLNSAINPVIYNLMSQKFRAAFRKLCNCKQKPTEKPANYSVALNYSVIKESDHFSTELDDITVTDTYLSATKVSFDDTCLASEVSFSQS
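Enhancer read-out: after compound pinning and an initial kinetic agonist-mode read, an EC20 of TRH (10 nM final) was injected and fluo-8 calcium signal (Ex 480/Em 530) followed at 1 s/cycle for 100 cycles in TRHR-expressing cells.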
D1 potentiator – human D1 dopamine receptor positive modulation; P21728; HEK293 TREx D1 cells, calcium flux, dopamine EC20 potentiation; potentiation, % at 10 µM; 360,000 tested, 0.036% active; in the data active means potentiation above about 30%
D1 agonist – human D1 receptor agonism; activation, % at 2 µM; HEK293 T-REx D1 cells, calcium flux, agonist mode; AID 504660; P21728; 360,000 tested, 1% active
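Tetracycline-induced HEK293 TREx D1 cells, force-coupled to calcium signalling, were dye-loaded with a no-wash calcium kit. Compound was pin-added after a 10 s baseline. Fluorescence was read kinetically at 1 cycle/s for 180 s, with calcium rises flagged as agonism.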
D1 antag – blocks dopamine activation of the human D1 receptor. activity change, negative = inhibition, % at 10 µM. 360,000 tested, 3.2% active. HEK293 TREx D1 cells, calcium flux, dopamine EC80; stronger effect = lower value. P21728; in the data active means activity change below about -30%
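Kinetic fluorescence of a calcium dye serves as the read-out. D1-expressing Hek293 Trex cells, induced overnight at 30 C, are exposed to compound for 180 s before an EC80 dopamine addition, then read 180 s further.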
TRHR ag – activates the human TRH receptor; TRHR cells, calcium flux fluo-8, FDSS agonist mode; activation, % at 2 µM; 360,000 tested, 0.18% active
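Steps: seed TRHR cells overnight; add fluo-8 no-wash Ca dye, RT 30 min–1.5 h; record 10 s baseline; pin-transfer compounds; monitor fluorescence 1 cycle/s for the agonist window. Calcium increases flag candidate agonists.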
Epigenetic reg – epigenetic control regulation, reporter derepression. AID 1865. 280,000 tested, 0.2% active. murine LDR cells, GFP reporter derepression, 30 h. Potency, µM (series often up to 53.9 µM), hits mostly activators; active means well fitted activation curve with a large enough effect; further: nearly all actives have a fitted effect of over 60% in size
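Readout is the number of GFP-expressing murine LDR cells, counted by cytometry following washing. Cells were treated with compound for 30 h at 37 C; the stably integrated CMV-GFP locus is normally silent.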
Large screens that a line does not name were inactive; ! = a repeat was not active. Unless noted, no stated cut-off is given here; in the data, active means activation above about 30%; inactive means the rest.

COc1ccc(N2CCN(C(=O)C3CCCN(S(=O)(=O)c4ccc5c(c4)oc(=O)n5C)C3)CC2)cc1 (centres undefined)	D1 antag -45!
CCOC(=O)c1ccccc1NC(=O)Cn1c(=O)n(CCC(=O)N2CCc3ccccc3C2)c(=O)c2ccccc21	none
N=c1n(CC(=O)c2ccc([N+](=O)[O-])cc2)c2ccccc2n1Cc1ccc(Cl)cc1	Epigenetic reg 16µM
C=CCNCCCCOc1ccc(OCc2ccccc2)cc1	D1 agonist 45
COc1ccc(-n2c(CNc3ccc(C)cc3)nnc2SCC(=O)Nc2nc(-c3ccccc3)cs2)cc1	none
Cc1cc(NC(=O)NCc2ccc3c(c2)CCN3C(=O)c2ccccc2)ccc1Br	none
COc1cc(C(=O)Nc2ccccc2-c2nc(-c3ccccc3)no2)cc(OC)c1OC	TRHR ag 49.7, Epigenetic reg 0.631µM
O=C(O)c1ccc(NS(=O)(=O)c2ccc(Cl)c(Cl)c2)cc1O	D1 antag -31
CC(C)C(=O)NC(c1ccc([N+](=O)[O-])cc1)c1c(O)ccc2ccccc12 (centres undefined)	D1 antag -32
Nc1c(C(=O)Nc2cccc(Cl)c2)sc2nc3c(cc12)CN(Cc1ccccc1)CC3	TRHR PAM 33.3
COc1ccc(C2=C/C(=C\c3ccccc3OC(C)=O)C(=O)O2)cc1	D1 agonist 54 (no result: Epigenetic reg)
Cc1ccc(NC(=O)C2CCN(S(=O)(=O)c3ccccc3)CC2)cc1	none
O=C(NCCc1ccccc1)c1ccc(CSc2nc3ccncc3n2Cc2ccccc2)cc1	D1 antag -31
O=[N+]([O-])c1ccc(O)c(-c2cc(C(F)(F)F)nc(-c3ccccc3)n2)c1	D1 agonist 35.7, D1 antag -48.1 (no result: Epigenetic reg)
COCCNC(=O)CCCn1c(SCC(=O)Nc2cccc(C)c2)nc2c(sc3ccccc32)c1=O	none
CN1\C(=C/C=C/C=C/C=[N+](C)C)C(C)(C)c2ccccc21	TRHR PAM 47, D1 agonist 324, TRHR ag 142
CC(C)c1nnc(SCC(=O)NC(C)(C)C)n1C	none
CCCn1c2ccccc2c2cnn(CC(=O)N3CCC(C)CC3)c(=O)c21	none
O=C(NC1CCN(Cc2ccccc2)CC1)c1ccccc1	none (no result: Epigenetic reg)
COCCNC(=O)C1CC2Cn3c(nc4cc(C)c(C)cc43)C2N1C (centres undefined)	D1 antag -78
O=C(c1ccc(Cl)cc1)C1CCCN(Cc2cccn2-c2cccnc2)C1 (centres undefined)	TRHR PAM 33
Cc1nc(Nc2ccc(Cl)cc2)cc(-c2ccccc2)n1	none
CCOC(=O)c1ccc2c(c1)N(Cc1cccc([N+](=O)[O-])c1)C(=O)c1ccccc1S2	none
O=C(CSc1nc2cc3ccccc3cc2[nH]1)Nc1cccc(C(F)(F)F)c1	none
COc1ccc(CNc2cccc(C)n2)c(O)c1	none (no result: Epigenetic reg)
Clc1ccc(-c2nnc3n2CCCS3)cc1	TRHR PAM 34.2
CC(=O)Nc1ccc(NC(=O)CCC(=O)OCC(=O)c2cccc([N+](=O)[O-])c2)cc1	D1 antag -67
O=C(CCCCn1c(=O)c2ccccc2n(CC(=O)Nc2cccc(F)c2)c1=O)NCc1ccccc1Cl	D1 agonist 33
COc1ccc(-n2c(SCC(=O)NCc3ccc(F)cc3)nc3c([nH]c4ccccc43)c2=O)cc1	none
N#C/C(=N\Nc1ccc(Cl)cc1)C(N)=S	D1 agonist 30.3
Cc1ccc(C(=O)NCC(=O)OCc2c(F)cccc2Cl)cc1	none (no result: Epigenetic reg)
CCCn1nnnc1SCC(=O)NC1CCCC1	none (no result: Epigenetic reg)
COc1ccc(S(=O)(=O)N2CCN(CC(=O)Nc3ccc(Cl)c(C(F)(F)F)c3)CC2)cc1	none
Nc1ccccc1OCCOc1ccccc1N	none (no result: Epigenetic reg)
CCOc1ccc(-c2cc(C(F)(F)F)c(C#N)c(SCC(=O)Nc3ccccc3)n2)cc1	D1 agonist 32, D1 antag -52, Epigenetic reg inconclusive
CC(C)C(NC(=O)OCc1ccccc1)C(=O)NC(Cc1ccc(O)cc1)C(=O)O (centres undefined)	none (no result: Epigenetic reg)
O=C(CN1CCN(c2ccccc2)CC1)c1ccc2cc[nH]c2c1	D1 antag -36
COc1ccccc1N1CCN(C(=O)C2CCCN(S(=O)(=O)c3ccc4c(c3)oc(=O)n4C)C2)CC1 (centres undefined)	none
CCn1c(/C=C/c2ccccc2)nc2ccccc21	D1 antag -39
CCC(C)Sc1oc(-c2ccco2)nc1S(=O)(=O)c1ccc(C)cc1 (centres undefined)	none
Cc1ccccc1C(=O)N=c1ccn(-c2nc3ccccc3nc2NS(=O)(=O)c2ccc(F)cc2)cc1	D1 agonist 70.0 (no result: Epigenetic reg)
COc1ccc(C)cc1NC(=O)CSc1nc2scc(C)c2c(=O)[nH]1	D1 antag -31.2 (no result: Epigenetic reg)
O=S1(=O)[C@H]2C[C@@H]3CC[C@]2(CN1Cc1cccc(F)c1)O3	D1 antag -46.5
COc1ccc2c(c1)C(=O)[C@H](OC(=O)Nc1ccc(OC(F)F)cc1)[C@@H](c1ccc(OC)c(Br)c1)O2	none (no result: TRHR PAM, D1 potentiator, D1 agonist, D1 antag, TRHR ag)
CC(C)(C)OC(=O)NCC12C=CC(O1)C1C(=O)N(Cc3ccccc3)C(=O)C12 (centres undefined)	D1 antag -33
FC(F)C(F)(F)Oc1cccc(-c2n[nH]c(=S)n2Cc2ccccc2)c1	D1 antag -39.5 (no result: Epigenetic reg)
O=C(CCCn1nnnc1CN1CCOCC1)N1CCC(c2ccccc2F)C1 (centres undefined)	none (no result: Epigenetic reg)
O=C(O)CSCC(=O)N(Cc1ccccc1)c1nc(-c2ccccc2)c(-c2ccccc2)s1	D1 antag -39 (no result: Epigenetic reg)
Cc1ccc(-c2nc3sc(CCNS(=O)(=O)c4cc(F)ccc4F)c(C)n3n2)cc1	none (no result: D1 antag)
CCn1c(SCC(=O)Nc2sc(C)c(C)c2C#N)nnc1C(C)C	TRHR PAM 31.2
O=C(NCC(c1ccc(Cl)cc1)N1CCCCC1)c1ccccc1 (centres undefined)	none
O=c1[nH]c(=O)n(C2CC(O)C(CO)O2)cc1F (centres undefined)	none (no result: TRHR PAM, D1 potentiator, D1 agonist, D1 antag, TRHR ag)
CN(C)CCn1c2c(c(SCC(=O)Nc3ccc(F)cc3F)nc1=O)CCC2	none (no result: D1 antag)
CC(C)CC(=O)N1CCN(C(=O)c2ccc(-c3ccccc3)cc2)CC1	TRHR PAM 31 (no result: Epigenetic reg)
CCCCN(CCCC)C(=O)c1cc2c(=O)n3cccc(C)c3nc2s1	none
Cc1cccc(C(C)C)c1NC(=O)Cn1c(=O)oc2cc(S(=O)(=O)N3CCCC3)ccc21	none
CC1(C(=O)NC(=S)NNC(=O)c2ccncc2)CCCCC1	D1 agonist 43, Epigenetic reg inconclusive
O=C(NCc1ccccc1Cl)NCc1ccccc1Cl	none
COc1ccccc1CC(=O)NCCc1ccccc1	none (no result: Epigenetic reg)
Cn1nc(C(=O)Nc2cc(F)ccc2F)c2c1-c1ccccc1SC2	none
COc1ccc(/C=C/c2nc(C#N)c(N3CCC(C(N)=O)CC3)o2)cc1OC	none
CSc1nc2ccc(S(=O)(=O)Nc3c(C)n(C)n(-c4ccccc4)c3=O)cc2s1	D1 antag -91
